Results on 36 compounds are retold here after ChEMBL document CHEMBL3433997, “St. Jude Leishmania screening dataset” (2016).

Where “and” joins values, the source holds several entries; their conditions need not be identical. Identical values can stand only once.

What all share (assay type): functional
The target in experiment [1] is Solute carrier family 2, facilitated glucose transporter member 1 (Homo sapiens) (UniProt P11166). The experiment is described as follows: ST_JUDE_LEISH: Cytotoxicity at 2uM final concentration against transgenic Leishmania Mexicana promastigotes LmGLUT1 that are glucose transport deficient and complemented with the human glucose transporter GLUT1. Activity is measured by DNA content using SYBR green in vitro.

The target in experiment [2] is Hexose transporter 1 (Plasmodium falciparum) (UniProt O97467). Description: ST_JUDE_LEISH: Cytotoxicity at 2uM final concentration against transgenic Leishmania Mexicana promastigotes LmPfHT that are glucose transport deficient and complemented with the Plasmodium falciparum hexose transporter. Activity is measured by DNA content using SYBR green in vitro.
Experiment [3] concerns the target Glucose transporter (Leishmania mexicana) (UniProt O61059). Description: ST_JUDE_LEISH: Cytotoxicity at 2uM final concentration against transgenic Leishmania Mexicana promastigotes LmGT2 that are glucose transport deficient and complemented with the L. Mexicana glucose transporter 2. Activity is measured by DNA content using SYBR green in vitro.

Sequence of Solute carrier family 2, facilitated glucose transporter member 1 (Homo sapiens) (P11166 whole entry): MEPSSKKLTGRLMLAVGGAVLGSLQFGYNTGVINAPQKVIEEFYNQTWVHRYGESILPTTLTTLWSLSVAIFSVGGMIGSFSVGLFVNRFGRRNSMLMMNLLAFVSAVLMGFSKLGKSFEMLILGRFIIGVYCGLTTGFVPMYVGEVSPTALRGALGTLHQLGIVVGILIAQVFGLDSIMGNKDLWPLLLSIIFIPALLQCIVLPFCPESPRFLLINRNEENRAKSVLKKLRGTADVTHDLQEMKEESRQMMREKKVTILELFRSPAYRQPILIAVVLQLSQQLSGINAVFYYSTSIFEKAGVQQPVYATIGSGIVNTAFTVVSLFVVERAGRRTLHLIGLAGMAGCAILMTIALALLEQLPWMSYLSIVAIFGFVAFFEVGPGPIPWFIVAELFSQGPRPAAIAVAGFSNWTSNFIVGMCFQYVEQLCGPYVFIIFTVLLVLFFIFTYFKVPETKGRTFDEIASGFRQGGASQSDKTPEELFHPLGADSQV

For the compound `COc1cc(F)c2ncc(Cl)c([C@H](O)CN3CCC(NCc4ccc5c(n4)NC(=O)CO5)CC3)c2c1`, the figures for the inhibition in experiment [1], in experiment [2] and in experiment [3] were -1.35%, 0.88% and 0.03%, respectively.

In the case of `O=C1Nc2cccc3c2C1(CCCCN1CCC(c2cc4ccncc4[nH]2)CC1)CCC3` (stereo not drawn), the inhibition in experiment [1] was -0.19% and 8.55%; in experiment [2] it was 0.01% and 8.94%; in experiment [3], -0.84% and 8.48%.

As for `Cc1nn(C)c(C)c1CN(Cc1nc(-c2cccc(Oc3ccccc3)c2)oc1C)C1CC1`, the inhibition in experiment [1] stood at 4.08%; in experiment [2] it was 4.11%; in experiment [3] it was 5.34%.

On to `CCCN(CCC)C(=O)c1cc(-c2cccc(C)c2)nc2ccccc12`, for which the inhibition in experiment [1] was 2.62%; in experiment [2], 0.69%; in experiment [3], -1.61%.

As for `CC(=O)Nc1ncc(C(=O)Nc2ccc(-c3cccc(-c4nc5cc(C(F)(F)F)ccc5[nH]4)c3)cc2)s1`, the inhibition in experiment [1] is -2.18%; in experiment [2] it was -2.1%; in experiment [3], -2.74%.

Turning to `Cc1cc(N2CCC(NS(=O)(=O)c3ccc(F)cc3)CC2)nc(Nc2cccc(C#N)c2)n1`, the inhibition in experiment [1] amounted to 39.9%; in experiment [2] it was 46.5%; in experiment [3], 41%.

For the compound `O=C(Cn1c(CCc2cccc(F)c2F)cc(=O)c2ccccc21)N(CCN1CCCCC1)Cc1ccc(-c2ccc(C(F)(F)F)cc2)cc1`, the inhibition amounted to 6.77% in experiment [1], 5.08% in experiment [2] and 3.76% in experiment [3].

`CC(CN(C)C)C(=O)Nc1cccc(-c2ccc(-c3nc4cc(F)ccc4[nH]3)cc2)c1` (stereo not drawn): the inhibition in experiment [1] was -1.76%; in experiment [2], -3.5%; in experiment [3], -0.1%.

Take `CC(C)NCc1ccc(-c2cccc(CN3CCC(c4ccccc4)CC3)c2)c(C(=O)NCC2CCCCC2)c1`: the inhibition in experiment [1] stood at 7.97%; in experiment [2] it was 8.3%; in experiment [3] it was 8.2%.

Consider `c1cc(-c2ccc(CNC3CCOCC3)cc2)cc(-c2nc3ccccc3[nH]2)c1`, for which the inhibition in experiment [1] was -0.19%; in experiment [2] it was 1.26%; in experiment [3] it was -2.46%.

Turning to `Oc1ccc(CCNc2nc(NCc3ccccc3-c3ccc(C(F)(F)F)cc3)nc(NC3CCNCC3)n2)cc1`, the inhibition came out at 1.32% in experiment [1], 0.48% in experiment [2] and 0.66% in experiment [3].

For `CCOc1ccc(-c2nonc2NC(=O)CC(C)C)cc1OCC`, the inhibition in experiment [1] was -0.61%; in experiment [2] it was -0.84%; in experiment [3], -1.25%.

As for `CCCCNS(=O)(=O)c1ccc(NC(=O)c2cc([N+](=O)[O-])ccc2Cl)cc1`, the inhibition in experiment [1] was 2.21%; in experiment [2], 0.49%; in experiment [3], -1.07%.

In the case of `CC(Cc1ccc(NS(=O)(=O)c2ccc(CC(C)NCCc3cccc(Cl)c3)cc2)cc1)NCCc1cccc(Cl)c1` (stereo not drawn), the inhibition in experiment [1] came out at 0.89%; in experiment [2] it was 9.69%; in experiment [3] it was 7.25%.

As to `CN(C)CCCNCc1ccc(-c2ccc(CNCCc3ccccc3)cc2)cc1`, the values for the inhibition in experiment [1], in experiment [2] and in experiment [3] were -0.43%, 0.15% and -0.49%, respectively.

With `CS(=O)(=O)c1ccc(-c2cc(C(F)(F)F)nc(N[C@@H]3CCCC[C@H]3OCc3ccccc3)n2)cc1`, the values for the inhibition in experiment [1], in experiment [2] and in experiment [3] were 1.33%, 1.84% and 1.66%, respectively.

With `COc1cc(C(=O)N2CCOC(CCN3CCC(c4ccc(Cl)cc4)CC3)(c3ccc(Cl)c(Cl)c3)C2)cc(OC)c1OC` (stereo not drawn), the results for the inhibition in experiment [1], in experiment [2] and in experiment [3] were 12.4%, 11.2% and 13.7%, respectively.

With `CCOC(=O)c1cc(C(=O)OC)c2ccccn12`, the inhibition in experiment [1] amounted to 2.17%; in experiment [2], 0.87%; in experiment [3] it was 1.34%.

Take `COc1ccc(S(=O)(=O)N2CCCc3ccc(Br)cc32)cc1N1CCN(C(=O)C(Cl)(Cl)Cl)CC1`: the results for the inhibition in experiment [1], in experiment [2] and in experiment [3] were 2.54%, 2.99% and 1.28%, respectively.

For `c1ccc(Oc2ccc(Nc3ccnc4cc(-c5ccc(CN6CCNCC6)o5)ccc34)cc2)nc1`, the inhibition in experiment [1] is 11.2%; in experiment [2] it was 8.71%; in experiment [3] it was 5.3%.

`CCOc1ccccc1N1CCN(CCCNC(=O)/C(=C/C=C/c2cc3cc(Cl)c(Cl)cc3[nH]2)OC)CC1`: the inhibition was 1.44% in experiment [1], -0.07% in experiment [2] and 1.24% in experiment [3].

As to `CC(=O)Nc1ccc(CN2CCc3ccc(NS(=O)(=O)c4cccc(OCc5ccc(Cl)cc5)c4)cc3CC2)s1`, the inhibition in experiment [1] is 2.65%; in experiment [2], -0.08%; in experiment [3], 0.54%.

In the case of `Cn1c(=O)n(C)c2cc(CNCCNc3ccnc4cc(Cl)ccc34)ccc21`, the inhibition in experiment [1] is 2.25%; in experiment [2], 3.88%; in experiment [3] it was 0.4%.

Consider `Cc1ccc2c(N/N=C/c3cccc([N+](=O)[O-])c3)cc(C)nc2c1`, for which the inhibition came to 8.19% in experiment [1], 4.7% in experiment [2] and 3.94% in experiment [3].

Take `Cc1ccc(Cn2ncc(N3CC(C)NC(C)C3)c(Cl)c2=O)cc1NC(=O)Nc1ccc(-c2ccccc2)cc1` (stereo not drawn): the results for the inhibition in experiment [1], in experiment [2] and in experiment [3] were 14.6%, 13.9% and 13.6%, respectively.

For `CCN(CC)CCN(Cc1ccc(-c2ccc(C(F)(F)F)cc2)cc1)C(=O)c1ccc(-c2ccc(NC(=O)OC)cc2C)cc1`, the inhibition amounted to 29.9% in experiment [1], 17.9% in experiment [2] and 10.1% in experiment [3].

For the compound `Cc1cc(=NN=Cc2ccccc2)c2cc(C(F)(F)F)ccc2[nH]1`, the inhibition in experiment [1] stood at 8.02%; in experiment [2], 8.87%; in experiment [3] it was 6.17%.

In the case of `O=C(Nc1cccc(C(F)(F)F)c1)NC1CCN(c2ccnc3ccccc23)CC1`, the inhibition stood at 5.82% in experiment [1], 5.09% in experiment [2] and 2.7% in experiment [3].

Turning to `COc1cc2nc(N3CCC(CNC(=O)c4cccc5cc[nH]c45)CC3)nc(N)c2cc1OC`, the values for the inhibition in experiment [1], in experiment [2] and in experiment [3] were 6.26%, 4.21% and 5.67%, respectively.

Turning to `Cc1ccc(NC(=O)NC2CCN(c3ccnc4cc(Cl)ccc34)CC2)cc1`, the inhibition turned out to be 9.02% in experiment [1], 7.47% in experiment [2] and 8.65% in experiment [3].

Consider `COc1cccc(OCC2CCCN(CCCCNC(=O)c3ccc(NC(=O)c4ccc(Cl)cc4)cc3)C2)c1` (stereo not drawn), for which the inhibition in experiment [1] is -2.42%; in experiment [2] it was 1.68%; in experiment [3], -1.92%.

Regarding `O=C(NCCN1CCC(NC(=O)c2ccc(-c3ccccn3)s2)CC1)c1cccc(C(F)(F)F)c1`, the inhibition in experiment [1] worked out at 3.66%; in experiment [2] it was 2.93%; in experiment [3], 3.43%.

As for `O=C(Cc1cn(-c2ccccc2)nc1-c1ccc(Cl)cc1)Nc1nccs1`, the inhibition was 7.92% in experiment [1], 8.35% in experiment [2] and 7.98% in experiment [3].

For the compound `Cc1cccc(-c2nn(-c3ccccc3)cc2C(=O)Nc2nnc(C)o2)c1`, the inhibition in experiment [1] is -1.38%; in experiment [2] it was -1.47%; in experiment [3] it was 2.67%.

Regarding `c1ccc(CCNCc2ccc(-c3cccc(CNc4ccc5ncccc5c4)c3)cc2)cc1`, the inhibition in experiment [1] is 14.6%; in experiment [2] it was 11.7%; in experiment [3] it was 11.3%.

In the case of `CS(=O)(=O)CCNCc1ccc(-c2ccc3ncnc(Nc4ccc(OCc5ccccc5)c(Cl)c4)c3c2)o1`, the inhibition was -0.18% in experiment [1], -1.51% in experiment [2] and -1.49% in experiment [3].

A word on the inhibition: it is the change of the read-out against control, counted positive when it falls.
